Among the data in PubChem BioAssay (Tox21) are Potency values, retold here.

Molecules are shown by their SMILES. Several values for one entry are separate records, joined by “and”; a condition that tells them apart may be missing. Equal values may be shown once. Records with an inconclusive call do not appear. Activity calls are given as the source filed them. Unless noted, calls come from the whole dose curve.

Assay [1] is described as follows: Nuclear factor erythroid 2-related factor 2/antioxidant responsive element (Nrf2/ARE) small molecule agonists: qHTS cell viability counter screen in human keratinocytes (AID 1919968; active = well fitted curve in the direction sought with a large enough effect in the repeat runs; an effect the other way counts as inactive or inconclusive; note: nearly all actives have a fitted effect of over 55% in size). Summed up:
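HaCaT ARE reporter line, 1,500 cells/well; 5 h settle, 37 C/5% CO2; cpd in DMSO pinned; 23 h exposure; CellTiter-Fluor, 1 h; fluorescence.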
On the technique in general: In qHTS, concentration-response curves come from the screen itself.

Assay [2] concerns the target KiSS-1 receptor (Homo sapiens) (UniProt Q969F8). Nature of the assay: Human kisspeptin (KISS1R) small molecule agonists, calcium flux assay in KISS1R-HEK293 cells (AID 1920064; active = well fitted curve in the direction sought with a large enough effect in the repeat runs; an effect the other way counts as inactive or inconclusive). A digest of the protocol: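 Stable human KISS1R HEK293 line; 18 h plating, 37 C/5% CO2; calcium dye 1 h 37 C; compound pin transfer; kinetic fluorescence Ex/Em 480/540, 3 min.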
Assay [3] is described as follows: G protein-coupled receptor (GPCR) small molecule agonists, calcium flux assay: HEK293 wild type cell line counter screen (AID 1920065). Summed up:
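Kinetic fluorescence at Ex/Em 480/540, recorded every second over 3 min, served as the read-out after compound addition. Each compound was tested at 15 concentrations in triplicate on cells pre-loaded with calcium dye for 1 h.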
On the technique in general: Calcium assays in cells follow changes in intracellular calcium, usually with a dye or a luminescent sensor.

Assay [4] can be described thus: p53 small molecule agonists, cell-based qHTS assay with human liver microsomes (AID 1963577). Note: potency is the fitted concentration of half-maximal effect. Summed up:
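Compounds act here after metabolic activation: human liver microsomes and NADPH, both at 0.5 mg/mL final, were co-added to p53RE-bla cells. Incubation ran 16 h at 37 C, followed by LiveBLAzer detection.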

A short description of assay [5]: p53 small molecule agonists, cell-based qHTS assay with rat liver microsomes (AID 1963578). Summed up: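 Read-out is beta-lactamase reporter fluorescence (LiveBLAzer, 2 h, room temperature, dark) in p53RE-bla cells treated 16 h at 37 C with compound, rat liver microsomes and NADPH, both 0.5 mg/mL final.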
A short description of assay [6]: p53 small molecule agonists, cell-based qHTS assay with human liver microsomes: qHTS cell viability counter screen (AID 1963579). Note: nearly all actives have a fitted effect of over 45% in size. Summed up: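 Cells carrying the p53 response-element beta-lactamase reporter are treated for 16 h at 37 C with test compounds in the presence of human liver microsomes and NADPH (both 0.5 mg/mL final); ATP-based CellTiter-Glo luminescence then reports viability.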

The nature of assay [7]: p53 small molecule agonists, cell-based qHTS assay: qHTS cell viability counter screen (AID 1963581). Note: nearly all actives have a fitted effect of over 45% in size. A digest of the protocol: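 HCT-116 p53RE-bla cells, 4,000/well, plated 5 h before compound pin transfer; 16 h at 37 C; bla substrate 2 h RT; then CellTiter-Glo, 30 min RT, luminescence.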
A short description of assay [8]: p53 small molecule agonists, cell-based qHTS assay (AID 1963582; active = well fitted activation curve with a large enough effect in the signal ratio in the repeat runs, not every such curve was filed as active; the % refers to the signal ratio). A digest of the protocol: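 Reporter line: p53RE-bla. Pre-incubation 5 h, 37 C, 5% CO2; compound (DMSO, pin tool) 16 h, 37 C; B/G FRET substrate 2 h RT; fluorescence intensity read.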
The target of assay [9] is 5-hydroxytryptamine receptor 2A (Homo sapiens) (UniProt P28223). Kind of assay: 5-hydroxytryptamine receptor 2A (HTR2A) small molecule antagonists, cell-based qHTS assay (AID 1963586). Note: nearly all actives have a fitted effect of over 45% in size. Summed up: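 Antagonist-mode intracellular calcium assay: DOI (4 nM) added after 5 min compound pre-incubation at room temperature to dye-loaded HTR2A-CHO cells. Fluorescence followed for 3 min, sampled every second.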
Sequence of 5-hydroxytryptamine receptor 2A (Homo sapiens) (P28223 whole entry, looked up): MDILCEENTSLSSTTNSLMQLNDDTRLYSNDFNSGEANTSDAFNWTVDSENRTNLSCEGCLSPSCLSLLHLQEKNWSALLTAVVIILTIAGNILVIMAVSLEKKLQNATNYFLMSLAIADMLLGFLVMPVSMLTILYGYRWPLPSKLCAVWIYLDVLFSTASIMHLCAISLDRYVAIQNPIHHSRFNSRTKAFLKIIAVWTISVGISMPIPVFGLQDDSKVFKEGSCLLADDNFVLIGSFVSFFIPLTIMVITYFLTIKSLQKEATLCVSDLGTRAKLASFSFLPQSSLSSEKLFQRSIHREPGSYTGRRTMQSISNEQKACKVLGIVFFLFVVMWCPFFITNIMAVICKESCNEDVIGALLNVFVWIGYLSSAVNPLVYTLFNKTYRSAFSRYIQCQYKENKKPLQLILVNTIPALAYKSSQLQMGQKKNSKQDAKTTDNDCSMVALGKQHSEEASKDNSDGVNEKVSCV

The target is the same in assay [10]. Kind of assay: 5-hydroxytryptamine receptor 2A (HTR2A) small molecule agonists, cell-based qHTS assay (AID 1963587). Note: nearly all actives have a fitted effect of over 30% in size. A digest of the protocol: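 CHO cells stably expressing human HTR2A, plated 18 h, loaded with calcium dye 1 h at 37 C. Agonist mode: compounds added and intracellular calcium fluorescence recorded kinetically for 2 min at 1 sec intervals.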
Assay [11] deals with Muscarinic acetylcholine receptor M1 (Homo sapiens) (UniProt P11229). Nature of the assay: Cholinergic receptor muscarinic 1 (CHRM1) small molecule agonists, cell-based qHTS assay (AID 1963589). Note: nearly all actives have a fitted effect of over 35% in size. Summed up: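 Human M1 in stable CHO line; 18 h plating, 1 h dye load 37 C; cpd added (agonist mode); Ca2+ fluorescence kinetic read, 1 s intervals; 15 conc, 3 runs.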
Sequence of Muscarinic acetylcholine receptor M1 (Homo sapiens) (P11229 whole entry, looked up): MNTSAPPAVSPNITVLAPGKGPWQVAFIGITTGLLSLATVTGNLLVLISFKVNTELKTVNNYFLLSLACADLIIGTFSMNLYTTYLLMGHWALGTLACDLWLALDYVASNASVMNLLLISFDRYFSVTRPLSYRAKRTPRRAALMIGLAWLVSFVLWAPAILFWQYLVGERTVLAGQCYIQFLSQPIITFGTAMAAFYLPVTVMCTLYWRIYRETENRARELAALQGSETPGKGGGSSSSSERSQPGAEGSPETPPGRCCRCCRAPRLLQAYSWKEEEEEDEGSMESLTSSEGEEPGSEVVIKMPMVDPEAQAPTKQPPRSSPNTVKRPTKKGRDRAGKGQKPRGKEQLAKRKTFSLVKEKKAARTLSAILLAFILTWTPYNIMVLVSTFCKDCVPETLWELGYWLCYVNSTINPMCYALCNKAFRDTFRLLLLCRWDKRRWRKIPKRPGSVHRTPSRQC
Assay [12] in a line: cAMP Responsive Elements (CRE) small molecule agonists, cell-based qHTS assay (AID 1963590). A digest of the protocol: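 HEK 293T CRE-bla, 2,000 cells/well, 18 h preincubation 37 C/5% CO2; cpds (DMSO) pinned, 3 h; LiveBLAzer B/G FRET substrate, 2 h RT.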
Assay [13] is described as follows: cAMP Responsive Elements (CRE) small molecule antagonists, cell-based qHTS assay (AID 1963591; active = well fitted inhibition curve with a large enough effect in the signal ratio in the repeat runs, not every such curve was filed as active; the % refers to the signal ratio). Summed up:
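Beta-lactamase reporter read by FRET substrate (LiveBLAzer B/G) after 2 h at room temperature. CRE-bla HEK293T cells had received compound plus 0.25 uM (final) NKH477 for 3 h at 37 °C.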

The target in assay [14] is Beta-2 adrenergic receptor (Homo sapiens) (UniProt P07550). Nature of the assay: Adrenergic beta2 receptor (ADRB2) small molecule antagonists, cell-based qHTS assay (AID 1963592). Note: series mostly up to about 92 µM; nearly all actives have a fitted effect of over 50% in size. A digest of the protocol: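 Cells (CHO, stable ADRB2 overexpression) incubated 18-20hr at 37C; compounds added from DMSO; agonist mix (1nM isoproterenol, 100uM IBMX, 25uM Ro-20-1724) added; 0.5hr RT; d2-cAMP and anti-cAMP-cryptate added; 1hr RT; 665/615 nm read.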
Sequence of Beta-2 adrenergic receptor (Homo sapiens) (P07550 whole entry, looked up): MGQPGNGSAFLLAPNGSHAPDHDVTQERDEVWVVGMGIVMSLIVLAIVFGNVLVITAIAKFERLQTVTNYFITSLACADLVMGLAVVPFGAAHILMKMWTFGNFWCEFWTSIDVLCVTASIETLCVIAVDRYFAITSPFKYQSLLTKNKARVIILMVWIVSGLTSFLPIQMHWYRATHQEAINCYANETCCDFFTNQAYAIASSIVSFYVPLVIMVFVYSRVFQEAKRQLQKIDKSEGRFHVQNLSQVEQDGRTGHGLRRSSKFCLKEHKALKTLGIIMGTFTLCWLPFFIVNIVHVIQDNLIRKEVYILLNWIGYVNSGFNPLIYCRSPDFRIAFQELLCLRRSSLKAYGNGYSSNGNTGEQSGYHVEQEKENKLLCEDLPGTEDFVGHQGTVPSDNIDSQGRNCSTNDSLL

The target of assay [15] is D(2) dopamine receptor (Homo sapiens) (UniProt P14416). Nature of the assay: Dopamine D2 receptor (DRD2) small molecule agonists, cell-based qHTS assay (AID 1963594). Note: nearly all actives have a fitted effect of over 35% in size. A digest of the protocol:
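HEK293 cells stably expressing human DRD2, pre-treated with PDE inhibitor Ro20-1724 (0.1 mM final) and compound 10 min at room temperature, then stimulated with NKH477 (200nM […]) for 30 min. cAMP read by HTRF (665/620 nm).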

The target is the same in assay [16]. Kind of assay: Dopamine D2 receptor (DRD2) small molecule antagonists, cell-based qHTS assay (AID 1963595; active = well fitted inhibition curve with a large enough effect in the signal ratio in the repeat runs, with a control signal flat; the % refers to the signal ratio). A digest of the protocol:
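Antagonism was scored as restored cAMP in HEK293-DRD2 cells. These cells were stimulated with 200 nM NKH477 and 12 nM quinpirole for 30 min at room temperature, in the presence of 0.1 mM Ro20-1724.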

The target of assay [17] is Muscarinic acetylcholine receptor M1 (Homo sapiens) (UniProt P11229). Nature of the assay: Cholinergic receptor muscarinic 1 (CHRM1) small molecule antagonists, cell-based qHTS assay (AID 1963588). Note: nearly all actives have a fitted effect of over 40% in size. Summed up: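 CHRM1-CHO calcium-flux assay, antagonist mode. Cells were seeded 18 h, dye-loaded 1 h at 37 C and given compound for 5 min at RT, then acetylcholine was added at 50nM. FDSS fluorescence was read 3 min; 15 concentrations, three runs.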

Assay [18] concerns the target Beta-2 adrenergic receptor (Homo sapiens) (UniProt P07550). Kind of assay: Adrenergic beta2 receptor (ADRB2) small molecule agonists, cell-based qHTS assay (AID 1963593).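 Note: CHO cells stably overexpressing human ADRB2.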 Summed up: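 CHO cells stably over-expressing ADRB2 were plated overnight at 37C, then dosed with compounds plus a stimulation mix containing 100uM IBMX and 25uM Ro-20-1724 for 0.5hr at room temperature. cAMP was measured by HTRF competition, 1hr.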

A short description of assay [19]: p53 small molecule agonists, cell-based qHTS assay with rat liver microsomes: qHTS cell viability counter screen (AID 1963580). Note: nearly all actives have a fitted effect of over 45% in size. A digest of the protocol:
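Viability is assessed in parallel with the p53 reporter read: HCT-116 p53RE-bla cells receive compounds plus rat microsomes and NADPH (0.5 mg/mL final apiece), incubate 16 h at 37 C, and then CellTiter-Glo luminescence is recorded.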

Sequence of D(2) dopamine receptor (Homo sapiens) (P14416 whole entry, looked up): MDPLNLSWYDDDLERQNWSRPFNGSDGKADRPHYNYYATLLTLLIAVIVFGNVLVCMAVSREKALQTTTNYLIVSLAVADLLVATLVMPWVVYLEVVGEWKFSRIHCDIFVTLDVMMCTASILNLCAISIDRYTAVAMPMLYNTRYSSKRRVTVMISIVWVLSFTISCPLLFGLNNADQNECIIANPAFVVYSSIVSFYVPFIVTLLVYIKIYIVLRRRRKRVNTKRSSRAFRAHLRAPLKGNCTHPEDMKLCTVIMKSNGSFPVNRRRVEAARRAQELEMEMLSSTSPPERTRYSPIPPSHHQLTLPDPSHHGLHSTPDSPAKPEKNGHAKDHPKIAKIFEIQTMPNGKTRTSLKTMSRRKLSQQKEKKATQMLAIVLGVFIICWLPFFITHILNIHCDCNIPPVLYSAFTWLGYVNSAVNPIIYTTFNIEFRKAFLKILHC
Sequence of KiSS-1 receptor (Homo sapiens) (Q969F8 whole entry, looked up): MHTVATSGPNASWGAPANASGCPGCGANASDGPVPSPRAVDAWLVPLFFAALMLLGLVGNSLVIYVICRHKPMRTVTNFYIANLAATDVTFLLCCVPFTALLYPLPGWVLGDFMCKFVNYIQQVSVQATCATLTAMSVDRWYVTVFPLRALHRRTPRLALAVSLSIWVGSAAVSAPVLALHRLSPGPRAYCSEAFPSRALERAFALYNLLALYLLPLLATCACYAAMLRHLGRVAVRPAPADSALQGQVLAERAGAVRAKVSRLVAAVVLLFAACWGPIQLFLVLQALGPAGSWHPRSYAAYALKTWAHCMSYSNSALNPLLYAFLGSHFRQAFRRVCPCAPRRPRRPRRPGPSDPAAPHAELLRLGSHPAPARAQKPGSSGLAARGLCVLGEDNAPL

With `CON(C)C(=O)Nc1ccc(Cl)cc1`, the Potency result in [1], in [2], in assay [3], in [4], in assay [5] and in assay [6] was “inactive” each time. The Potency entry in assay [7], in [8], in [9], in assay [10], in assay [11] and in [12] was “inactive” throughout. The Potency result in assay [13], in [14], in assay [15] and in assay [16] was “inactive” each time.
For `C=CC(C)=O`, the Potency entry in assay [1], in [2], in assay [3], in [4], in assay [5] and in assay [6] was “inactive” throughout. Also, the Potency entry in [8], in [9], in assay [10], in assay [17], in assay [11] and in assay [12] was “inactive” in each case. Also, the Potency entry in assay [13], in assay [14], in assay [18] and in assay [15] was “inactive” each time.
Regarding `CCN(N=O)C(N)=O`, the Potency result in assay [1], in assay [3], in assay [4], in assay [5], in [6] and in [19] was “inactive” in each case. The Potency entry in assay [7], in [8], in [9], in [10], in assay [17] and in [11] was “inactive” each time. Further, the Potency entry in assay [12], in assay [13], in assay [14], in [18], in [15] and in [16] was “inactive” in each case.
For `Nc1ccc(Oc2ccc(N)cc2)cc1`, the Potency result in [1], in assay [2], in [3], in assay [4], in [6] and in assay [19] was “inactive” in each case. Further, the Potency result in assay [7], in [8], in assay [9], in assay [10], in [17] and in assay [11] was “inactive” in each case. The Potency result in [12], in assay [13], in assay [14], in assay [18], in assay [15] and in [16] was “inactive” throughout.
For `CCOP(=O)(OCC)Oc1ccc([N+](=O)[O-])cc1`, the Potency entry in assay [1], in [2], in [6], in assay [7], in assay [8] and in [9] was “inactive” in each case. Further, the Potency entry in assay [10], in [17], in [11], in assay [12], in assay [14] and in [18] was “inactive” each time. The Potency result in assay [15] and in assay [16] was “inactive” each time. Further, the Potency in assay [4] is 654 nM (active) and 513 nM (active).
Take `O=[N+]([O-])c1ccc(CBr)cc1`: the Potency entry in assay [1], in assay [2], in assay [4], in assay [5], in assay [6] and in assay [19] was “inactive” throughout. The Potency result in assay [7], in assay [8], in [9], in [10], in [17] and in assay [11] was “inactive” throughout. Besides, the Potency entry in assay [12], in assay [13], in assay [14], in assay [18], in [15] and in assay [16] was “inactive” throughout.
Consider `C[C@]12CC[C@H]3[C@@H](CC[C@@]45O[C@@H]4C(O)=C(C#N)C[C@]35C)[C@@H]1CC[C@@H]2O`, for which the Potency entry in assay [1], in assay [2], in assay [3], in assay [5], in [19] and in assay [7] was “inactive” each time. Besides, the Potency result in assay [9], in assay [10], in assay [17], in assay [11], in assay [14] and in assay [18] was “inactive” throughout. Besides, the Potency entry in assay [15] and in assay [16] was “inactive” each time.
